Screens as filed in PubChem BioAssay.
TIM10 inh: growth inhibitors of isogenic TIM10 control yeast, primary screen, counter-screen for tim10-1 yeast inhibitor project, luminescence, uHTS; S. cerevisiae TIM10 strain growth, BacTiter-Glo luminescence, 24 h; inhibition, % at 10 µM; actives 1.4% (n = 330,000); AID 463195, 2010;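 active = inhibition of 40% or more at the single tested concentration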;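 note: wild-type TIM10 isogenic control strain grown at permissive 25 °C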
V-ATPase pHluor: regulators of yeast V-ATPase proton pumping, primary screen, pHLuorin cytosolic pH fluorescence; actives 0.37% (n = 350,000); S. cerevisiae; AID 504577, 2011; response, % at 10 µM; in the data active = response mostly above about 7.3%, no sharp cut-off; inactive = mostly below about 5.4%; note: actives read high
tim23-1 inh: growth inhibitors of tim23-1 mutant yeast, primary screen, luminescence, uHTS | actives 1.3% (n = 330,000) | AID 463212, 2010 | inhibition, % at 20 µM | S. cerevisiae tim23-1 growth, BacTiter-Glo luminescence, 24 h;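 active = growth inhibition of the mutant yeast at or above 50%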;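 note: temperature-sensitive mutant grown at 25 °C; plate controls were DMSO-treated mutant yeast for no effect and medium wells lacking yeast for full effect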
NLRP3 yeast inh: NALP3 inflammasome inhibitors in reconstituted yeast, primary screen, luminescence, uHTS | actives 0.39% (n = 330,000) | AID 2825, 2010 | inhibition, % at 10 µM | Yeast reconstituted NLRP3/ASC/caspase-1, beta-gal luminescence, 24 h;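 active = inhibition of 50% or more; inactive = inhibition below 50%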;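 note: plate controls were induced DMSO wells for no effect and uninduced yeast grown without galactose for full effect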
tim10-1 inh: growth inhibitors of tim10-1 mutant yeast, primary screen, luminescence, uHTS; S. cerevisiae tim10-1 ts strain growth, BacTiter-Glo, 24 h; inhibition, % at 20 µM; actives 2.2% (n = 330,000); AID 463190, 2010;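 active = inhibition of at least 40%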;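 note: mutant grown at 25 °C; 0% = DMSO wells with yeast and 100% = wells holding no yeast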
NALP1 yeast inh: NALP1 inflammasome inhibitors in reconstituted yeast, colorimetric, S. cerevisiae, triplicate retest; actives 0.61% (n = 280,000); S. cerevisiae NALP1/ASC/caspase-1 growth, X-gal OD620, 72 h; inhibition, % at 10 µM; AID 2071, 2009; in the data active = inhibition mostly above about 24%, no sharp cut-off; inactive = mostly below about 32%
tim10-1 confirm: growth inhibitors of tim10-1 mutant yeast, confirmation, single concentration, luminescence, S. cerevisiae. S. cerevisiae tim10-1 ts strain growth, BacTiter-Glo, 24 h. shares compounds with tim10-1 inh. actives 56% (n = 7,400). inhibition, % at 20 µM;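 active = inhibition of yeast growth at or above a set limit in either of two repeat tests at 20 µM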;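 note: tim10-1 mutant grown at permissive 25 °C to find synthetic lethal compounds; 0% = DMSO yeast wells and 100% = medium wells without yeast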
Active calls of the source: *. The list is not random: actives were taken first. Their share in the collection is about 4.2%.

Screening CSCc1ccc(C(=O)NC2CC(C)(C)Cc3c2cnn3-c2ccc(F)cc2)o1 (centres undefined) returned TIM10 inh 25, V-ATPase pHluor -1, tim23-1 inh 38, NLRP3 yeast inh 4, tim10-1 inh 41*, NALP1 yeast inh -9 and tim10-1 confirm 13.
Screening CCc1noc(C)c1C(=O)Nc1nc(-c2ccc(F)cc2)c(C)s1 returned TIM10 inh -4, V-ATPase pHluor -1, tim23-1 inh 23, NLRP3 yeast inh 13, tim10-1 inh 6 and NALP1 yeast inh 6.
Screening CCOC(=O)c1c(-c2ccccc2)csc1NC(=S)NC returned TIM10 inh 19, V-ATPase pHluor 1, tim23-1 inh 27, NLRP3 yeast inh 39, tim10-1 inh 42*, NALP1 yeast inh 8 and tim10-1 confirm 38*.
`O=[N+]([O-])c1ccc(-c2csc(N3CCc4ccccc4C3)n2)cc1` gave TIM10 inh 20, V-ATPase pHluor 1, tim23-1 inh 27, NLRP3 yeast inh 8, tim10-1 inh 18 and NALP1 yeast inh 14.
For CSc1ccccc1NC(=S)Nc1cccc(C(F)(F)F)c1 the results were TIM10 inh 6, V-ATPase pHluor -1, tim23-1 inh -2, NLRP3 yeast inh 18, tim10-1 inh 12 and NALP1 yeast inh 9.
C(=N\N(Cc1ccccc1)c1ccccc1)/c1cccnc1 was read as TIM10 inh -1, V-ATPase pHluor -1, tim23-1 inh 20, NLRP3 yeast inh 6, tim10-1 inh -4 and NALP1 yeast inh 12.
For C/C(=N\Nc1cc(Cl)nc(C)n1)c1ccccc1 the results were TIM10 inh 11, V-ATPase pHluor 2, tim23-1 inh 16, NLRP3 yeast inh -17, tim10-1 inh 41*, NALP1 yeast inh -5 and tim10-1 confirm 39*.
`Oc1ccc(-c2nnc(SCC3CCCCC3)o2)cc1` gave TIM10 inh 32, V-ATPase pHluor 0, tim23-1 inh 22, NLRP3 yeast inh 6, tim10-1 inh 44*, NALP1 yeast inh 2 and tim10-1 confirm 28.
`NNC(=O)c1cccc(COc2ccc3c(c2)CCC3)c1` gave TIM10 inh 25, V-ATPase pHluor 0, tim23-1 inh 48, NLRP3 yeast inh 24, tim10-1 inh 47*, NALP1 yeast inh 35 and tim10-1 confirm 19.
Screening Cc1ccc(-n2nc3c4c(cccc4c2=O)-c2ccccc2-3)cc1 returned TIM10 inh 19, V-ATPase pHluor -1, tim23-1 inh 7, NLRP3 yeast inh 7, tim10-1 inh 42*, NALP1 yeast inh -14 and tim10-1 confirm 23.
Screening CC(C)(C)c1ccc2c(c1)OC(C(=O)N/N=C\c1ccc[nH]1)CO2 (centres undefined) returned TIM10 inh -41, V-ATPase pHluor 6, tim23-1 inh 34, NLRP3 yeast inh 10, tim10-1 inh 42*, NALP1 yeast inh -25 and tim10-1 confirm -103.
CNCc1ccccc1Sc1ccc(OC)cc1 was read as TIM10 inh 1, V-ATPase pHluor 1, tim23-1 inh -6, NLRP3 yeast inh 20, tim10-1 inh -11 and NALP1 yeast inh 13.
Screening COc1ccccc1N=Cc1nc(-c2ccccc2)oc1OC(C)=O returned TIM10 inh 32, V-ATPase pHluor -1, tim23-1 inh 45, NLRP3 yeast inh -10, tim10-1 inh 52*, NALP1 yeast inh 3 and tim10-1 confirm 26.
`C=CCc1c(C)nc(-c2ccccc2)nc1N/N=C/c1ccncc1` gave TIM10 inh -19, V-ATPase pHluor 1, tim23-1 inh 9, NLRP3 yeast inh 23, tim10-1 inh -15 and NALP1 yeast inh -3.
CCn1nc(C)c(C(=O)Nc2cc(Oc3ccc(Cl)cc3)cc([N+](=O)[O-])c2)c1C was read as TIM10 inh 40, V-ATPase pHluor -1, tim23-1 inh 44, NLRP3 yeast inh 13, tim10-1 inh 49*, NALP1 yeast inh -6 and tim10-1 confirm 36*.
For Cn1nccc1C(=O)Nc1sc2c(c1C#N)CCCC2 the results were TIM10 inh 10, V-ATPase pHluor 0, tim23-1 inh 26, NLRP3 yeast inh 20, tim10-1 inh 21 and NALP1 yeast inh 0.
O=[N+]([O-])c1cc(C(F)(F)F)ccc1Sc1nccn1Cc1ccccc1 was read as TIM10 inh 17, V-ATPase pHluor 0, tim23-1 inh 11, NLRP3 yeast inh 8, tim10-1 inh 22 and NALP1 yeast inh -7.
`COc1ccccc1NC(=O)CSc1nncs1` gave TIM10 inh 1, V-ATPase pHluor -2, tim23-1 inh 4, NLRP3 yeast inh 14 and tim10-1 inh 5.
`COc1ccc(OC)c(NC(=O)CC2C(=O)NCCN2C(=O)c2ccccc2)c1` (centres undefined) gave TIM10 inh 0, V-ATPase pHluor 3, tim23-1 inh 4, NLRP3 yeast inh 8, tim10-1 inh -6 and NALP1 yeast inh 12.
O=C1C=CCC(/C=C/c2ccccc2)O1 (centres undefined) was read as TIM10 inh 35, tim23-1 inh 40, NLRP3 yeast inh 25, tim10-1 inh 55*, NALP1 yeast inh 47* and tim10-1 confirm 27.
For CCCNC(=O)c1sc2c(c1C(=O)Nc1ccccn1)CCCC2 the results were TIM10 inh 15, V-ATPase pHluor 5, tim23-1 inh 38, NLRP3 yeast inh 11, tim10-1 inh 47*, NALP1 yeast inh 1 and tim10-1 confirm 27.
`Clc1ccccc1-c1nn2c(-c3ccncc3)nnc2s1` gave TIM10 inh 31, V-ATPase pHluor 4, tim23-1 inh 35, NLRP3 yeast inh 8, tim10-1 inh 43*, NALP1 yeast inh -11 and tim10-1 confirm 43*.
`Cc1ccc(S(=O)(=O)N2CCN(C(=O)COC(=O)CNC(=O)c3ccccc3F)CC2)c(C)c1` gave V-ATPase pHluor -1.
`Cc1ccc([C@H]2C[C@@H](n3cc(C4CC4)nn3)[C@H](O)CN2C(=O)C2CCCCC2)cc1` gave V-ATPase pHluor 1.
